Screens from PubChem BioAssay.
KLF5 inh – suppresses KLF5 promoter-driven expression; inhibition, % at 5 µM; DLD-1 KLF5 promoter-luciferase reporter, luminescence; hit rate 0.23% among 290,000; AID 1700;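 active = inhibition above a per-plate limit of that plate's mean compound inhibition plus 3 SD, cut at about 60% in these data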;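 note: 0% = DMSO wells and 100% = LY294002 at 200 µM; higher means less KLF5 promoter-driven luciferase light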
Jurkat NFkB inh – lowers PMA/ionomycin-induced NF-kB signal in Jurkat cells; PMA/ionomycin-induced NF-kB luciferase reporter, luminescence; inhibition, % at 4 µM; hit rate 0.53% among 330,000; in the data active = inhibition above about 50%
Gli-Sufu antag – antagonists of Gli-Sufu signaling; hit rate 0.74% among 340,000; Sufu-KO-LIGHT fibroblasts, Gli luciferase reporter luminescence; inhibition, % at 5 µM; AID 588413;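 active = inhibition above about 55%, limit read from the data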;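 note: 0% = DMSO-treated cells and 100% = wells with medium but no cells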
Mdm2 MdmX PPI – disrupts the human Mdm2-MdmX interaction; SaOS-2 split-luciferase Mdm2/MdmX complementation, luminescence; O15151+Q00987; AID 485346; hit rate 3% among 330,000; inhibition, % at 8 µM;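 active = inhibition of at least 50% at 8 µM in the primary screen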
Target sequence (O15151 whole entry, looked up): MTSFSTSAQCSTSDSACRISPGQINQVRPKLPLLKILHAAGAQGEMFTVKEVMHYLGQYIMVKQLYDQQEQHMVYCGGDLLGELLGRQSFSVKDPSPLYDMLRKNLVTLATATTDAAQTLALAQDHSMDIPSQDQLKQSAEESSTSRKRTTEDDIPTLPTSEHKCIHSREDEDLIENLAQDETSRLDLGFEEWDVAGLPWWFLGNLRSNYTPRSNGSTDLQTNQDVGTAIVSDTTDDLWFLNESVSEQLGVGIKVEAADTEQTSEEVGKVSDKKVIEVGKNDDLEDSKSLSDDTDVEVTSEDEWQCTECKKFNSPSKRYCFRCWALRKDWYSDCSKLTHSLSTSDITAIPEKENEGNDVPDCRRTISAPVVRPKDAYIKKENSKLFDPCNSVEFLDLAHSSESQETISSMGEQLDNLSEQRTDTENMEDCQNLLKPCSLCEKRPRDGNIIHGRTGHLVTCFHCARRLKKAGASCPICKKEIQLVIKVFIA
Target sequence (Q00987 whole entry, looked up): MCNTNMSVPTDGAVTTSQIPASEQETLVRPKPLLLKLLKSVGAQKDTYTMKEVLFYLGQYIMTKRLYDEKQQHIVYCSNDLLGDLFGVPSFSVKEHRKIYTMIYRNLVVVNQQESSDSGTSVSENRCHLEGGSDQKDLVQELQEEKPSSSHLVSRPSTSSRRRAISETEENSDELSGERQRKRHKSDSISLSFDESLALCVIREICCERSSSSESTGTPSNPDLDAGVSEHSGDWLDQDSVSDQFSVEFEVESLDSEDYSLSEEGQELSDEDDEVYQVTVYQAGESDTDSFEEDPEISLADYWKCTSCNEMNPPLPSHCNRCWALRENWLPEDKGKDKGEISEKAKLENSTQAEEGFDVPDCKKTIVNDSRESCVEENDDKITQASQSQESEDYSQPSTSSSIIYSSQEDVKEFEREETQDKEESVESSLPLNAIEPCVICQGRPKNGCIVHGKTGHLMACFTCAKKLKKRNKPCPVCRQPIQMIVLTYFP
697 NFkB inh – inhibitors of the PMA/ionomycin-induced NF-kB reporter in 697 B cells; 697 B-cell NF-kB luciferase reporter, 16 h; inhibition, % at 4 µM; hit rate 0.33% among 330,000; in the data active = inhibition above about 35%
aSyn UTR inh – MLPCN primary screen, SNCA 5' untranslated region; alpha-synuclein 5'UTR reporter, inhibitor activity; inhibition, % (tested at 7.5 µM); hit rate 0.82% among 300,000; in the data active = inhibition above about 60%;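 note: H4 neuroglioblastoma cells stably carrying SNCA 5'UTR luciferase fusion; 0% = DMSO wells and 100% = positive control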
Mdm2-MdmX conf – human Mdm2/MdmX binding inhibition, confirmed. shares compounds with Mdm2 MdmX PPI. luminescent assay. inhibition, % at 8 µM. hit rate 55% among 10,000; in the data active = inhibition above about 40%
Full FLuc ctr – full-length luciferase inhibition in Mdm2/MdmX counter-screen; shares compounds with Mdm2 MdmX PPI; SaOS-2 full-length luciferase counterscreen, luminescence; inhibition, % at 8 µM; hit rate 77% among 6,200; AID 504607;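 active = mean inhibition at 8 µM reaching about 37%, which flags the compound as non-specific, limit read from the data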;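 note: p53-null SaOS-2 cells with luciferase driven by a doxycycline-inducible promoter; compound on cells about two nights before reading with doxycycline added after day one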
Active calls of the source: *; / = no result shown; + = active, no number. Only some compounds are listed: those with a hit (about 4.1% of all), similar ones and a draw of the others.

SMILES | KLF5 inh | Jurkat NFkB inh | Gli-Sufu antag | Mdm2 MdmX PPI | 697 NFkB inh | aSyn UTR inh | Mdm2-MdmX conf | Full FLuc ctr
COc1ccccc1C(=O)Nc1ccc2c(c1)nc(CCNC(=O)c1ccco1)n2C | 28 | 49 | -12 | 67* | -39 | -295 | 53* | 66*
COc1ccc(S(=O)(=O)n2nc(-c3ccc(Cl)cc3)cc2N)cc1 | -16 | 1 | 8 | 51* | 11 | -26 | 52* | 59*
Cc1cccc(/C(N)=N/OC(=O)c2cccnc2)c1 | -74 | -73 | -60 | -58 | -132 | -73 | / | /
CN(Cc1ccccc1)C(=O)COC(=O)CCC(=O)c1ccc(Cl)cc1 | / | 1 | 6 | 7 | -2 | / | / | /
Cc1c(Cl)cccc1-c1ccc(CNCc2ccccn2)o1 | -10 | 4 | / | 6 | -5 | 0 | / | /
O=C(CCS(=O)(=O)c1ccc(F)cc1)N1CCOCC1 | -43 | -9 | 0 | 21 | -17 | -40 | / | /
COc1ccccc1C1CCCN1Cc1nc(-c2ccc(C)s2)oc1C (stereo not given) | -5 | -9 | 24 | 75* | -33 | 34 | 66* | 52*
O=C(Nc1ccc(SC(F)F)cc1)c1cccc2nc3ccccc3nc12 | 3 | 23 | 15 | 78* | 18 | 1 | 17 | /
COc1ccccc1C1c2[nH]c3ccccc3c2C[C@H]2C(=O)N(C3CCN(Cc4ccccc4)CC3)CC(=O)N12 (stereo not given in full) | -28 | 2 | 14 | 54* | 18 | 23 | 38 | 90*
O=C(Nc1ccccc1)C1=C[C@@H](C2CCCCC2)C[C@@H](OCc2ccc(CO)cc2)O1 | -7 | -14 | 27 | 96* | -211 | -2 | 76* | 24
Nc1cc(Cl)ccc1C(=O)OCC(=O)N1CCOCC1 | -19 | -20 | -7 | -23 | -15 | -19 | / | /
Fc1ccc(/C=N/NC(=S)Nc2ccc(Cl)cc2Cl)cc1 | -33 | 49 | -1 | 85* | -44 | -29 | 66* | 58*
COc1ccccc1CNc1ncnc2cc(Cl)ccc12 | 6 | / | 29 | / | / | -23 | / | /
CCN(CC)c1ccc(/C=N/NC(=O)CCC(=O)NCc2ccccc2)c(O)c1 | 26 | 13 | 37 | 71* | -49 | 33 | 76* | 34
CCOc1ccc(C(=O)Nc2ccccc2N2CCN(C(=O)c3ccccc3)CC2)cc1[N+](=O)[O-] | -25 | -21 | 9 | 22 | 16 | 34 | / | /
Cn1c(=O)[nH]c(=O)c2c1nc(N)n2Cc1ccccc1 | -27 | 1 | 16 | 8 | 18 | -4 | / | /
CCc1ccccc1NC(=O)NCc1cccnc1 | -8 | 5 | 1 | 18 | 15 | 3 | / | /
O=C(Nc1ccccn1)Nc1ccccc1Cl | -114 | -52 | 23 | -33 | -73 | -131 | / | /
COc1cccc(/C=N/NC(=O)c2cc(-c3cccn3C)n[nH]2)c1O | 28 | 35 | 9 | 53* | 4 | 95* | 64* | 32
CCOc1ccc(S(=O)(=O)N(C)CC(=O)NCc2ccccn2)cc1Cl | -12 | 27 | -17 | 7 | 6 | 25 | / | /
O=C(Nc1ccc(NC(=O)c2ccco2)nc1)c1ccco1 | -60 | -95 | -47 | -68 | -62 | 1 | / | /
NC(=O)c1ccccc1NC(=O)Nc1ccc(F)c(Cl)c1 | -5 | -4 | 0 | -7 | 21 | -11 | / | /
S=C(NCc1ccc2[nH]c3c(c2c1)CCCC3)Nc1ccccc1 | -6 | -4 | -22 | 70* | -25 | 13 | 15 | /
O=C(N/N=C/c1ccc(Br)cc1)c1ccc(NC(=O)c2ccccc2)cc1 | / | / | -3 | / | / | / | / | /
CCOc1ccc2c(c1)C(C)=CC(C)(C)N2S(=O)(=O)c1ccc(F)cc1 | -6 | 38 | / | 51* | 10 | -38 | 53* | 49*
SMILES | KLF5 inh | Jurkat NFkB inh | Gli-Sufu antag | Mdm2 MdmX PPI | 697 NFkB inh | aSyn UTR inh | Mdm2-MdmX conf | Full FLuc ctr
CCOc1cc(/C=N\NC(=O)Cc2ccccc2)ccc1OCC(=O)Nc1ccc(C)c(C)c1 | -2 | 2 | 18 | 94* | 2 | / | 75* | 76*
Nc1nc(NCCCN2CCOCC2)nc(Nc2ccccc2F)c1[N+](=O)[O-] | -13 | -8 | 1 | 15 | -11 | 28 | / | /
COC(=O)C1=C(C)N(Cc2ccccc2)C(=NCC(C)C)N[C@H]1c1ccccc1 | -9 | 6 | 35 | 30 | -9 | -4 | / | /
CC(=O)N1CCN(c2ccc(NC(=O)c3ccc4c(c3)OCCO4)cc2Cl)CC1 | -19 | -15 | -8 | 16 | -20 | -45 | / | /
O=[N+]([O-])c1ccc(NN=Cc2ccc(O)cc2O)nc1 | / | / | -11 | / | / | / | / | /
COc1ccc(C(=O)N/N=C(/C)c2cccc(NC(=O)c3ccccc3F)c2)cc1 | -65 | -21 | -19 | 53* | 7 | -79 | 5 | /
Cc1c(Cl)ccc2c(C(=O)NCCN3CCCCC3)cc(-c3ccccn3)nc12 | 8 | -1 | 10 | 50 | -7 | 27 | 34 | 61*
COc1cccc(NC(=O)Nc2nnc(-c3ccccc3SCc3ccccc3)s2)c1 | 8 | 12 | 1 | 53* | -8 | / | 33 | /
CCN1CCN(c2ccc(Nc3ccnc4ccccc34)cc2)CC1 | / | 33 | -4 | 87* | -3 | / | 84* | 30
Cc1ccc(C(=O)N/N=C/c2cccc(OC(=O)/C=C/c3ccco3)c2)cn1 | -23 | -5 | 1 | 16 | -16 | -100 | / | /
Oc1c(N=NC(=S)Nc2ccccc2F)c2ccccc2n1Cc1ccc(F)cc1 | -5 | 7 | -3 | 59* | 4 | 44 | 47* | 55*
CC1(C)CC(=O)C2=C(C1)NC(SCC(=O)Nc1ccccc1)=C(C#N)C21CCCCC1 | 2 | 11 | -2 | 35 | 17 | -9 | / | /
O=C(NCC1CCCCC1)C1(CC2CC(c3ccc(Cl)cc3)=NO2)CCNCC1 (stereo not given) | -9 | -5 | 11 | 67* | 18 | -44 | 26 | /
CCn1cc(S(=O)(=O)c2ccccc2)c(=O)c2cc(F)c(N3CCN(C)CC3)cc21 | -6 | 5 | 1 | 4 | -13 | 4 | / | /
NC(=O)Cn1cc(/C=N/NC(=O)c2ccc(Cn3cc(Cl)cn3)o2)c(-c2ccccc2)n1 | -20 | -5 | -10 | 7 | 23 | / | / | /
COc1ccc(-c2ccc3c(=O)cc(-c4ccsc4)oc3c2)cn1 | / | -16 | -6 | 79* | -14 | / | 1 | /
CSCCC(NC(=O)c1cccc(C)c1)C(=O)NCc1cccs1 (stereo not given) | / | -10 | -11 | 9 | 0 | / | / | /
